Data reported in PubChem BioAssay (Tox21).
Inconclusive results are not listed. Activity calls are given as the source filed them. Unless noted, calls come from the whole dose curve; as a rule, active = well fitted curve in the direction sought with a large enough effect in the repeat runs; inconclusive = weak or mixed curves; inactive = no such curve, though single readings can be large; an effect the other way counts as inactive or inconclusive.

Columns and labels:
[1] = biological target: Thyrotropin receptor (Homo sapiens) (UniProt P16473); test: qHTS assay to identify small molecule antagonists of the thyroid stimulating hormone receptor (TSHR) signaling pathway (AID 1259385; calls by dose curve; note: nearly all actives have a fitted effect of over 20% in size)
Procedure, shortened: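 TSHR-HEK293 cells were plated and held 18 h at 37C/5% CO2, then given compound plus Ro20-1724 and stimulated with TSH at 1.5 ng/mL final. After 30 min at room temperature, cAMP was detected with cAMP-d2/anti-cAMP-cryptate (1 h) by fluorescence.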

[2] = biological target: Progesterone receptor (Homo sapiens) (UniProt P06401); test: qHTS assay to identify small molecule agonists of the progesterone receptor (PR) signaling pathway (AID 1346784; calls by dose curve; note: nearly all actives have a fitted effect of over 30% in size)
Procedure, shortened: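 Reporter assay, GripTite PR-UAS-bla HEK 293T cells: 16 hr exposure to DMSO-dissolved compounds at 37C, 5% CO2, in steroid-depleted (2% charcoal-stripped FBS) medium; beta-lactamase measured by FRET fluorescence.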

[3] = qHTS assay to identify small molecule antagonists of the progesterone receptor (PR) signaling pathway - cell viability counter screen (AID 1346798); note: series mostly up to about 92 µM; nearly all actives have a fitted effect of over 50% in size
Procedure, shortened: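 In the same plates used for the beta-lactamase readout, cell viability of compound- and R5020-treated PR-UAS-bla HEK293T cells (16 hr, 37C) was assessed by CellTiter-Glo luminescence.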

[4] = qHTS assay to identify small molecule agonists of the progesterone receptor (PR) signaling pathway - cell viability counter screen (AID 1346799; calls by dose curve; note: nearly all actives have a fitted effect of over 45% in size)
Procedure, shortened: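 Multiplexed viability read: CellTiter-Glo luminescence, 30 min RT, following LiveBLAzer FRET measurement on PR-UAS-bla HEK293T cells exposed to compounds 16 hr.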

[5] = qHTS assay to identify small molecule antagonists of the TGF-beta/Smad signaling pathway - cell viability counter screen (AID 1346824); note: nearly all actives have a fitted effect of over 50% in size
Procedure, shortened: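 SBE-bla HEK 293T cells were plated overnight at 37 C, then given compounds in DMSO plus TGF-beta1 (added as 0.25 ng/mL solution) for 5 hr. After the bla read, CellTiter-Glo was added to the same wells and luminescence read after 30 min at room temperature.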

[6] = qHTS assay to identify small molecule agonists of the TGF-beta/Smad signaling pathway - cell viability counter screen (AID 1346829); note: top concentration of the series differs between compounds; nearly all actives have a fitted effect of over 45% in size
Procedure, shortened: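 In parallel with the Smad reporter read, viability of HEK 293T cells stably carrying SBE-bla is quantified by ATP luminescence following 5 hr compound treatment.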

[7] = qHTS assay to identify small molecule agonists of the TGF-beta/Smad signaling pathway (AID 1346859; active = well fitted activation curve with a large enough effect in the signal ratio in the repeat runs, not every such curve was filed as active; the % refers to the signal ratio; note: series mostly up to about 77 µM)
Procedure, shortened: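 Screening used HEK 293T SBE-bla cells at 4,000/well. Test agents: 5 hr, 37 C. Detection: FRET substrate, 2 hr RT, then excitation 405 nm with emissions at 460 and 530 nm.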

[8] = biological target: Thyrotropin-releasing hormone receptor (Homo sapiens) (UniProt P34981); test: qHTS assay to identify small molecule antagonists of the thyrotropin-releasing hormone receptor (TRHR) signaling pathway (AID 1346877; active = well fitted inhibition curve with a large enough effect in the repeat runs, not every such curve was filed as active; note: series mostly up to about 51 µM)
Procedure, shortened: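 Screening used HEK293 cells engineered with TRHR, with a brief 5 min room-temperature compound exposure preceding addition of TRH to 1 nM. The read-out was kinetic calcium-dye fluorescence, concentration-response from 15 doses in triplicate.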

[9] = qHTS assay to identify small molecule agonists of the estrogen receptor alpha (ER-alpha) signaling pathway in the presence of an antagonist - cell viability counter screen (AID 1259386);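 note: series mostly up to about 92 µM; cells exposed to compounds for 22 h at 37 °C before the viability read; nearly all actives have a fitted effect of over 30% in size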
Procedure, shortened: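 ICI-182,780 at 10.0nM final accompanies the compound titration (15 concentrations, 22hr, 37C) on VM7Luc4E2 cells. The CellTiter-Fluor fluorescence readout runs in the same wells as the luciferase assay.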

[10] = biological target: Progesterone receptor (Homo sapiens) (UniProt P06401); test: qHTS assay to identify small molecule antagonists of the progesterone receptor (PR) signaling pathway (AID 1346795; active = well fitted inhibition curve with a large enough effect in the signal ratio in the repeat runs, not every such curve was filed as active; the % refers to the signal ratio)
Procedure, shortened: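 Stimulus R5020 at 1 nM final; cells HEK293T PR-UAS-bla; medium with 2% charcoal-stripped FBS; compound exposure 16 hr at 37C, 5% CO2; detection by FRET beta-lactamase substrate, 2 hr, room temperature.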

Measured: Potency

Sequence of Progesterone receptor (Homo sapiens) (P06401 whole entry, looked up): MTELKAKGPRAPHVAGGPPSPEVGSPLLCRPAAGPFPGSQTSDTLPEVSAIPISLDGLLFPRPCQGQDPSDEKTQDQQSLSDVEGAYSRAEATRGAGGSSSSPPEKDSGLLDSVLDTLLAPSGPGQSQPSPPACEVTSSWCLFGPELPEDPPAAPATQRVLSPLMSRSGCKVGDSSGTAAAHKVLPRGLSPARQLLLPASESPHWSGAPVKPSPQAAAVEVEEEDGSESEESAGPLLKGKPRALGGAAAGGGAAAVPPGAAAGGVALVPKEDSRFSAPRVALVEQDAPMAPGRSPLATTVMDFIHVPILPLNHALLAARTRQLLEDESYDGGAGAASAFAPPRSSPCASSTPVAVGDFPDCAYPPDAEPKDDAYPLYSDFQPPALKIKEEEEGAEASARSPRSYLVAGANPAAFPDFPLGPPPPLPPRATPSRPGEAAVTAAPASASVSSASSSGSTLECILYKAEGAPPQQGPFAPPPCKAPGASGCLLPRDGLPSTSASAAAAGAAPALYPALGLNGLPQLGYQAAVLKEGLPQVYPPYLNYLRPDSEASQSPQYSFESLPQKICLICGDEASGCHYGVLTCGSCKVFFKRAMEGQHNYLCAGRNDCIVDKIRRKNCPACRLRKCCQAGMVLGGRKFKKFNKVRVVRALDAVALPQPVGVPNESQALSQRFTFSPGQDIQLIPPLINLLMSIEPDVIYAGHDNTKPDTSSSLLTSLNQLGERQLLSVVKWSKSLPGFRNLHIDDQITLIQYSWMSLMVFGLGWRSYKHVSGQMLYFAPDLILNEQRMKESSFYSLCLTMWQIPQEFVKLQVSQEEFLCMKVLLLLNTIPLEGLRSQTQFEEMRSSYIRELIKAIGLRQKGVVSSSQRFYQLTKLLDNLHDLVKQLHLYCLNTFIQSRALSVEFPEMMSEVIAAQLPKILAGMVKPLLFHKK
Sequence of Thyrotropin-releasing hormone receptor (Homo sapiens) (P34981 whole entry, looked up): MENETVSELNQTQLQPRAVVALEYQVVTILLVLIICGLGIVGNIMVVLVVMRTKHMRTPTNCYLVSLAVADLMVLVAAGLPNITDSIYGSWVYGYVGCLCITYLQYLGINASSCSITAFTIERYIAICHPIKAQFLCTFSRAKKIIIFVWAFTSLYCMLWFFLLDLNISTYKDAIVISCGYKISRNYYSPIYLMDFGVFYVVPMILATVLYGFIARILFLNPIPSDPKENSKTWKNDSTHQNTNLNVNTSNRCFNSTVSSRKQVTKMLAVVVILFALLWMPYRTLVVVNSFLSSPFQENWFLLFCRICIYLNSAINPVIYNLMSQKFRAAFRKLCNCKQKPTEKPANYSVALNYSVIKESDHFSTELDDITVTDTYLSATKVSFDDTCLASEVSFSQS
Sequence of Thyrotropin receptor (Homo sapiens) (P16473 whole entry, looked up): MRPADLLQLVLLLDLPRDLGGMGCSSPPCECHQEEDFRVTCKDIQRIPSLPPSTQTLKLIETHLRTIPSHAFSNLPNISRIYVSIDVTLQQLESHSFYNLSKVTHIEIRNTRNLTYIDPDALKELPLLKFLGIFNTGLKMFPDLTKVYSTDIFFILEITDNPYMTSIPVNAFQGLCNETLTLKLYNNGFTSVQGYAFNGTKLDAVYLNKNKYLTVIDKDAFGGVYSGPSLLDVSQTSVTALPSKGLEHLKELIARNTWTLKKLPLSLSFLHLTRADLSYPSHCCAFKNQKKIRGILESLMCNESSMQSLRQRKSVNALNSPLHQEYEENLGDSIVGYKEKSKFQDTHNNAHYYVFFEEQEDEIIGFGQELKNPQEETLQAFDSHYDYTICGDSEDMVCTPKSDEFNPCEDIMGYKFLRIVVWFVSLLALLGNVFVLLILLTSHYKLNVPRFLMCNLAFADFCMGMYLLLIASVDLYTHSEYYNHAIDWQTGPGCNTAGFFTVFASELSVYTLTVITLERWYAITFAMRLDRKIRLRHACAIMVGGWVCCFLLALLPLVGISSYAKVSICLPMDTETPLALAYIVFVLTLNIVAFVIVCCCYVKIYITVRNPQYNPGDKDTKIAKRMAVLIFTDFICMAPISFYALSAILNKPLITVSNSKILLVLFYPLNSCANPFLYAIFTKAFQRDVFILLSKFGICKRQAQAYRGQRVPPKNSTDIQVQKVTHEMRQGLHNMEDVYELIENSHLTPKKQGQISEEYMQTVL

O=P(O)(O)O
not listed: [9] | [10]
inactive: all other assays above

O=C=Nc1ccc(Cc2ccc(N=C=O)cc2)cc1
not listed: [8] | [9] | [10]
inactive: all other assays above

Cc1ccc(C)c(O)c1C
not listed: [7] | [9] | [10]
inactive: all other assays above

c1ccc2cc(Nc3ccc(Nc4ccc5ccccc5c4)cc3)ccc2c1
not listed: [1] | [7] | [8]
inactive: all other assays above

O=CCCCC=O
not listed: [1]
inactive: all other assays above

Cc1cccc([N+](=O)[O-])c1C
not listed: [1]
inactive: all other assays above
